Test results: PubChem BioAssay (EPA / NIEHS)
Results filed as inconclusive are left out. Activity calls are given as the source filed them. How the source made its calls: active means hit-call score of the fitted dose curve at least 0.9, where 1 is the maximum; inconclusive means response in the unintended direction; inactive means score below 0.9.

biological target: Cellular tumor antigen p53 (Homo sapiens) (UniProt P04637); assay: TOX21_p53_BLA_p2_ratio: Tox21 HCT-116 p53 Agonism Beta-lactamase Assay, Ratio, Phase 2 (AID 2283592)
Summary of the method: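 An inducible beta-lactamase reporter in HCT116 cells signals p53 pathway activation. After 16 h chemical exposure at 37C, cells load CCF4-AM substrate for 2 h at room temperature; activity is the cleaved/uncleaved emission ratio relative to DMSO.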

Cellular tumor antigen p53 (Homo sapiens), sequence (P04637 whole entry, looked up): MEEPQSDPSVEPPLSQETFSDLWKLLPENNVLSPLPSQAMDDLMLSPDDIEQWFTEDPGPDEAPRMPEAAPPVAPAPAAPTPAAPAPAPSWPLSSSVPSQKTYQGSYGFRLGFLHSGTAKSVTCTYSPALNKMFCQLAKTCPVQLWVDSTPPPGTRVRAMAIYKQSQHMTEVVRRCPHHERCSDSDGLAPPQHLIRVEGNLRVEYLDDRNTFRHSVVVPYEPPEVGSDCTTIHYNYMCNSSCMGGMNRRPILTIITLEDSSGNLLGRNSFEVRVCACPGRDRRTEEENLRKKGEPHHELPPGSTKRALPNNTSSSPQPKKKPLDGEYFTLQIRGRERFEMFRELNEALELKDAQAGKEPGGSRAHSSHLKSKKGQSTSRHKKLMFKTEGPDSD

Row | Structure (SMILES) | outcome
1 | Nc1cccc([N+](=O)[O-])c1 | inactive
2 | CCN(CC)CCC(=O)N1c2ccccc2Sc2ccc(C(F)(F)F)cc21 | inactive
3 | O=C1c2ccccc2C(=O)C1c1ccc(F)cc1 | inactive
4 | N[C@@H](CCC(=O)Nc1ccc([N+](=O)[O-])cc1)C(=O)O | inactive
5 | CCCCOC(=O)C(=O)Nc1cccc(-c2nn[nH]n2)c1 | inactive
6 | C[N+]1(C)[C@@H]2CC(OC(=O)[C@H](CO)c3ccccc3)C[C@H]1[C@@H]1O[C@@H]12 (stereo not given in full) | inactive
7 | O=C(C(=O)c1ccco1)c1ccco1 | inactive
8 | N#CSc1ccc(N)c([N+](=O)[O-])c1 | inactive
9 | CN1CCN(C2=Nc3ccccc3Sc3ccc(Cl)cc32)CC1 | inactive
10 | O=C1c2ccccc2C(=O)c2c1ccc(O)c2O | inactive
11 | Cc1c(N=C=O)cccc1N=C=O | inactive
12 | O=C(Nc1cccc(C2=NCCN2)c1)Nc1cccc(C2=NCCN2)c1 | inactive
13 | C1=CCC2CC=CC2C1 (stereo not given) | inactive
14 | CC1(C)OC(=O)NC1=O | inactive
15 | CCOCCC(=O)OCC | inactive
16 | CCC(CO)(CO)CO | inactive
17 | CN1C[C@H]2c3ccccc3Oc3ccc(Cl)cc3[C@@H]2C1 | inactive
18 | CCC(C)(CN(C)C)OC(=O)c1ccccc1 (stereo not given) | inactive
19 | N[C@H](C(=O)O)[C@@H](O)c1ccc(O)c(O)c1 | inactive
20 | NCCCC(=O)O | inactive
21 | FC(F)(F)c1cccc(Cl)c1 | inactive
22 | CC(C)C(=O)O | inactive
23 | CC(=O)N[C@@H](Cc1ccc(O)cc1)C(=O)O | inactive
24 | Cc1ccnc2ccccc12 | inactive
25 | CN1CCN(c2c(F)cc3c(=O)c(C(=O)O)cn4c3c2OCN4C)CC1 | inactive
